Screens deposited in PubChem BioAssay by National Center for Advancing Translational Sciences (NCATS).
This is a sample that favours compounds with a hit; in the whole collection about 10% have one here.
HPGD inh: inhibitors of human 15-hydroxyprostaglandin dehydrogenase (HPGD) | Potency, µM, for the others: at the highest dose activity change, negative = inhibition, hits mostly inhibitors | AID 894 | purified HPGD, NADH fluorescence kinetic, PGE2 substrate | P15428 | 150,000 compounds, 4.3% hits; further: potency means the concentration at half of the fitted maximal effect
Target sequence (P15428 whole entry, looked up): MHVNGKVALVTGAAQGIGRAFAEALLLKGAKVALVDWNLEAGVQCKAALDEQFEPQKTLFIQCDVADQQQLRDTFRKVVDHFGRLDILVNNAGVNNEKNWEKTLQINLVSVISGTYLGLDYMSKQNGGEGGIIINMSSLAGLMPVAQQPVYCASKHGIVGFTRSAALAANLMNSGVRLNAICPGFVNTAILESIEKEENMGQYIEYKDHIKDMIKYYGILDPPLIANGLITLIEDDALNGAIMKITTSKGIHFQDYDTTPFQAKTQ
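20 nM HPGD preincubated 15 min at room temperature with compound in 50 mM Tris-HCl pH 8, 0.01% Tween 20. Started with 1 mM NAD+ and 30 uM prostaglandin E2; NADH fluorescence (360/450 nm) read 5 times over 30-s intervals, last minus first.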
ALDH1A1 block: blocks purified human ALDH1A1 activity; P00352; Purified ALDH1A1, NADH fluorescence, propionaldehyde substrate; Potency, µM (series often up to 75.3 µM), for the others: top-dose activity, negative = inhibition, actives largely listed as inhibitors; 220,000 compounds, 7.3% hits; AID 1030;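 further: potency means the concentration at half of the fitted maximal effect; plate controls were no enzyme wells and a reference inhibitor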
Lamin A splicing: changes lamin A minigene splicing in HeLa cells; HeLa LMNA splicing GFP/RFP minigene ratio, 48 h; Potency, µM (series often up to 46.1 µM), for inactives: top-dose ratio change, negative = inhibition, most hits filed as inhibitors; 200,000 compounds, 0.01% hits; AID 1487; active means well fitted inhibition curve with a large enough effect in the signal ratio, with a control signal flat, not every such curve was filed as active; inconclusive means small, poorly fitted or top-dose-only effect, or effect the other way, or a change in a side signal; the % refers to the signal ratio; further: potency means the concentration at half of the fitted maximal effect
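Read-out is the ratio of GFP to DsRed2 object intensity, acquired by 488 nm laser-scanning cytometry on HeLa lamin A-EGFP minigene reporter cells. Compound incubation 48 hrs at 37 °C in Opti-MEM with 2% FBS; DMSO 0.5% final.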
PNC inhibitor: perinucleolar compartment assembly inhibition | PC3M PTB-GFP, PNC prevalence imaging, 16 h; active compounds read low | activity change (PNC), negative = inhibition, % at 10 µM | 140,000 compounds, 3.1% hits;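 active means readout at or below -70, meaning at least 70% loss of cells showing the perinucleolar compartment, a nuclear body marking cancer cells; inconclusive means readout between -30 and a set limit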;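 further: plate controls were DMSO wells for no effect and camptothecin positive control wells for full effect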
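PC3M cells stably expressing PTB-GFP, 750–1000 cells/well, treated 16 h at 37 °C with compound (23 nl of library stock), in duplicate. After paraformaldehyde fixation and Hoechst stain, imaged at 20x; PNC prevalence scored by image analysis.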
IMPase cell inh: IMPase inhibition in cells; P97697; CHO-M1 cells, IP1 accumulation, HTRF TR-FRET ratio; inhibition (IP1 accumulation), % at 46.1 µM; 120,000 tested, under 10 active; AID 901; active means well fitted curve in the direction sought with a large enough effect in the signal ratio, not every such curve was filed as active; inconclusive means small, poorly fitted or top-dose-only effect, or a change in a side signal; inactive means no such curve, though single readings can be large or run the other way; the % refers to the signal ratio;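 further: cells stimulated with carbachol in lithium chloride buffer; plate controls were DMSO basal wells for no effect and reference inhibitor wells for full effect; higher means more IMPase inhibition seen as more IP1 and lower FRET ratio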
Target sequence (P97697 whole entry, looked up): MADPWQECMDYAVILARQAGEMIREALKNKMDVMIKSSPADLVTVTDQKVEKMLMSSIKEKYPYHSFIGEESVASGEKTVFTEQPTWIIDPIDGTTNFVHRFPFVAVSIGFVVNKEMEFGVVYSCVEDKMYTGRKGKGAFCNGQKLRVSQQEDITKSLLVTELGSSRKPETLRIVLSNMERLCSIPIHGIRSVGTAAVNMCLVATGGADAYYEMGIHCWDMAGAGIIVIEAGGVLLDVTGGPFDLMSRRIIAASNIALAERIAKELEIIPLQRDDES
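Elevated IP1 in lysates lowers TR-FRET signal (665/620 ratio and 620 channel reported). Cells were CHO-M1, given carbachol (50 uM as added) plus 50mM LiCl, pH 7.4, 30 min, 37C; compounds titrated up to 46 uM; AC50 by Hill equation.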
KinaseGlo FLuc: blocks Kinase-Glo luciferase, a counter-screen artifact; 200,000 compounds, 0.28% hits; Q27757; AID 1379; Kinase-Glo luciferase, ATP luminescence, 8 min; Potency, µM (series often up to 38.3 µM), for the others: at the highest dose activity change, negative = inhibition, usual class: inhibitors; active means well fitted inhibition curve with a large enough effect; inconclusive means small, poorly fitted or top-dose-only effect; further: potency means the concentration at half of the fitted maximal effect; nearly all actives have a fitted effect of over 60% in size
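Compound is pinned into ATP-containing buffer (10 uM ATP, imidazole pH 7.2, 7 mM MgCl2). Kinase-Glo luciferase reagent is then added. Light output is recorded following an 8-min room-temperature incubation.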
Numbers without * were called inactive; ? = inconclusive; nt = not tested or not shown; [ ] = dose if it differs, or a comment. Unless noted, the call rests on the fitted dose curve; in most records, active means well fitted inhibition curve with a large enough effect (not every such curve was filed as active); inconclusive means small, poorly fitted or top-dose-only effect, or another doubt; inactive means no such curve, though single readings can be large or run the other way. Unless noted, on the % scale 0 is the no-effect control and ±100 the full control effect.

SMILES	HPGD inh	ALDH1A1 block	Lamin A splicing	PNC inhibitor	IMPase cell inh	KinaseGlo FLuc
CCCC(=O)c1ccc(N2CCCCCC2)c(F)c1	16µM*	?	-3%	0	-3	1%
Cc1ccccc1OCC(=O)NC(=S)Nc1ccc(N2CCOCC2)c(Cl)c1	-26%	?	-5%	-19	7	0%
Cc1cccc(N2CCN(C(=O)CCS(=O)(=O)c3ccc(Br)cc3)CC2C)c1 (stereo not given)	nt	0%	nt	nt	nt	-1%
Clc1ccc(-c2nc(N3CCCCC3)nc3ccccc23)cc1	-18%	-2%	0%	-100*	-1	0%
CCCc1ccc(-c2c(C)sc(N)c2C#N)cc1	-26%	20µM*	-2%	-7	1	0%
O=C(Nc1c(C(=O)O)oc2ccc(Br)cc12)c1ccccc1	?	28µM*	9%	31	2	-4%
CS(=O)(=O)N1CCC2(CCN(Cc3ccncc3)CC2)CC1	-18%	-2%	nt	nt	nt	0%
CC(C)OCCCNC(=O)c1sc(=S)n(C)c1N	28µM*	-96%	0%	22	6	1%
Cc1ccc(NC(=S)Nc2ccc(C(C)C)cc2)cc1S(=O)(=O)N1CCCCCC1	?	18µM*	?	-15	nt	3%
Cc1cc(C)n(-c2nc3ccccc3nc2Nc2ccc(Cl)c(Cl)c2)n1	nt	nt	nt	nt	14	nt
CCSCCOC(=O)C1=C(C)NC(=O)NC1c1ccc2c(c1)OCO2 (stereo not given)	-14%	14µM*	-6%	7	7	6%
O=C(O)c1ccc(NC(CSCc2ccccc2F)C(=O)O)c([N+](=O)[O-])c1 (stereo not given)	-17%	7.9µM*	-2%	15	nt	3%
CCc1ccc(OCC(=O)Nc2c(C(=O)c3ccc(Br)cc3)oc3ccccc23)cc1	nt	nt	nt	nt	6	nt
Cn1cccc1C(=O)C(=O)Nc1cc(Cl)cc(Cl)c1	?	?	-5%	?	13	11µM*
O=C(NCCc1ccccc1)c1cnc2n(c1=O)CCS2	nt	-6%	13%[9.22 µM]	nt	nt	1%
CC[n+]1ccc(/C=C/c2ccc(N(C)C)cc2)c2ccccc21	nt	22µM*	?	nt	nt	?
Cc1cccc(OCc2nc(CC(=O)Nc3ccc(C)cc3C)cs2)c1	nt	nt	13%[46 µM]	nt	nt	nt
O=C1CNC(=O)/C1=C/c1ccccc1	14µM*	-2%	-12%	?	nt	1%
O=C(COC(=O)CN1C(=O)C2CCCCC2C1=O)NC1CCS(=O)(=O)C1 (stereo not given)	-9%	-2%	-3%	68	nt	-1%
Cc1ccccc1-c1nc(-n2ccnc2)c2ccccc2n1	-10%	-3%	?	nt	nt	0%
CC(/C=C/c1ccccc1)=N\Nc1nc(-c2ccccc2)cs1	-18%	?	?	-85*	-1	1%
Oc1c(N=NC(=S)Nc2ccccc2F)c2ccccc2n1Cc1ccc(Cl)cc1	nt	10µM*	?	nt	nt	-2%
O=C(c1cccc(F)c1)N1CCN(C(=O)c2nn3cccnc3c2Cl)CC1	-18%	20µM*	6%	-5	-10	-4%
CC(C)CC(=O)NC(=S)Nc1ccccc1F	20µM*	-4%	9%	-15	9	-3%
O=C1CC(=O)CC(c2ccccc2)C1	nt	8%	21%[46 µM]	nt	nt	2%
SMILES	HPGD inh	ALDH1A1 block	Lamin A splicing	PNC inhibitor	IMPase cell inh	KinaseGlo FLuc
COc1ccc(Cl)cc1NC(=O)CN(C)S(=O)(=O)c1ccc2c(c1)CCCN2C(C)=O	nt	nt	12%[46 µM]	nt	nt	nt
COc1ccc(/C=N/NC(=O)c2cc(-c3ccc(Cl)cc3)n[nH]2)cc1OC	?	?	nt	nt	nt	-5%
CC(C)CC(=O)Nc1nnn(C)n1	-11%	8%	1%	1	1	-1%
CC(C)c1nnc(NC(=O)c2cccc(NC(=O)C(F)(F)F)c2)s1	nt	22µM*	-8%[46 µM]	nt	nt	4%
Nc1nc(CSCc2ccccc2)nc(N2CCOCC2)n1	-11%	?	4%	-107*	3	0%
Cn1c(=O)n(C)c2cc(NC(=O)CCl)ccc21	-13%	0.71µM*	?	?	0	6%
Cc1ccc2c(c1)C(c1ccccc1)N(C(=O)C(C)C)CC(=O)N2 (stereo not given)	1%	8%	-2%	7	1	2%
COc1c(O)c(O)cc2c1oc1c3ccccc3oc(=O)c21	13µM*	?	nt	nt	nt	2%
C/C=C/C1=CC2=CC(=O)C(C)(OC(=O)c3c(C)cc(O)cc3O)C(=O)C2=CO1 (stereo not given)	-5%	?	nt	nt	nt	-2%
CCCc1cc(=O)[nH]c(SCc2nc(-c3ccc(C)cc3)no2)n1	nt	nt	-11%[46 µM]	nt	nt	nt
CC(C)(C)CC(=O)NC(=S)Nc1ccccc1C(F)(F)F	25µM*	-7%	13%	49	5	-9%
O=C(Cn1nnc2ccccc2c1=O)N1CCCc2ccccc21	-5%	?	5%	?	-4	1%
CC(C)C1C(=O)Nc2ccc(S(=O)(=O)NCc3ccc(Cl)cc3)cc21 (stereo not given)	nt	nt	8%[46 µM]	nt	nt	nt
COC(=O)c1cc(CSc2nnc(-c3ccccc3)c(-c3ccccc3)n2)oc1C	?	16µM*	?	5	11	-1%
CC(C)N(C(=O)c1sc2cc([N+](=O)[O-])ccc2c1Cl)C(C)C	28µM*	?	2%	17	-3	-7%
COc1ccc(C(CNC(=O)c2ccc(S(=O)(=O)N(C)C)cc2)N2CCCCC2)cc1 (stereo not given)	nt	10µM*	-4%[46 µM]	nt	nt	2%
C[C@@H]1CC[C@H]2C(=O)N3[C@@H](CC[C@@H](C)[C@@H]3c3ccc(Br)cc3)C(=O)N2[C@@H]1c1ccc(Br)cc1	nt	-9%[13.5 µM]	nt	nt	nt	nt
